Here are results for 33 compounds from PubChem BioAssay.

A number with no mark means an inactive call. The list shows a part of the results. The source made the active and inactive calls. Rule as the data show it, unless noted: active = inhibition above about 36%; inactive = the rest.

The nature of assay [1]: reduced OD of V66 E. coli with T4 gene 2 phage – absorbance, RecBCD inhibitor project, confirmation (AID 651982;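 active = mean inhibition over triplicates exceeding the hit threshold derived in the original primary screen, cut at about 11% in these data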). The following applies: E. coli V66 + T4 2- phage, growth OD; at 11.9 µM; active compounds read high.
Assay [2] is described as follows: bacterial growth inhibition – absorbance, high throughput, counter-screen for RecBCD inhibitor project (AID 651983; in the data active = inhibition above about 20%;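 also: E. coli strain V66 grown with compound alone and no phage infection; 0% = bacteria with DMSO vehicle only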). As to conditions: E. coli viability, absorbance (OD) growth; at 11.9 µM; active compounds read high.
Assay [3] is described as follows: reduced optical density, T4-challenged addAB+ bacteria – absorbance, E. coli V3065, T4 phage, counter-screen for RecBCD inhibitor project, confirmation (AID 651984;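 active = mean inhibition above the solvent-only control wells' mean plus 3 SD, cut at about 22% in these data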;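 also: higher means less bacterial growth from phage killing when AddAB is blocked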). The following applies: E. coli expressing H. pylori AddAB + T4 phage, OD growth; at 11.9 µM; active compounds read high; gene 2 mutant T4, recBCD-deleted host. (A counterscreen serves to expose hits that act by an unwanted route or on another target.)

Assay [4] can be described thus: StAR promoter reporter inhibitors, counter-screen for LRH-1 inverse agonist project, cell-based, luminescence, high throughput (AID 651611; in the data active = inhibition above about 28%). As to conditions: StAR promoter luciferase reporter counterscreen, at 3.6 µM, active compounds read high.
The target in assay [5] is Nuclear receptor subfamily 5 group A member 2 (Homo sapiens) (UniProt O00482). Description: NR5A2 activity suppression in reporter cells – cell-based, luminescence, confirmation (AID 651613; in the data active = inhibition above about 42%;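 also: HEK293T cells co-transfected with LRH-1 and StAR promoter luciferase reporter; 0% = vehicle wells and 100% = parental cells lacking receptor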). The following applies: cell-based LRH-1 luciferase reporter, inverse agonism; at 3.6 µM; active compounds read high.
Assay [6] deals with Steroidogenic factor 1 (Homo sapiens) (UniProt Q13285). Description: inverse agonism at SF1 nuclear receptor – cell-based, luminescence, high throughput, counter-screen for LRH-1 inverse agonist project (AID 651614; in the data active = inhibition above about 44%;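 also: cells cotransfected with StAR promoter reporter and SF1 expression vector; 0% = vehicle on cells with receptor and 100% = vehicle on cells lacking receptor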). As to conditions: cell-based SF1 luciferase reporter, at 3.6 µM, active compounds read high.
A short description of assay [7]: compounds suppressing VP16-driven luciferase signal – cell-based, luminescence, high throughput, counter-screen for LRH-1 inverse agonist project (AID 651615; in the data active = inhibition above about 33%). As to conditions: Gal4-VP16 luciferase reporter cells, at 3.6 µM, active compounds read high.
Assay [8] can be described thus: VP16-driven transactivation reporter suppression – cell-based, luminescence, HEK293, counter-screen for COUP-TFII antagonist project (AID 687007; in the data active = inhibition above about 13%). As to conditions: HEK293 Gal4-VP16 luciferase reporter, at 8.5 µM, active compounds read high.
Assay [9] has as its target COUP transcription factor 2 (Homo sapiens) (UniProt P24468). In words: retest of COUP-TFII reporter suppressors – cell-based, luciferase reporter, HEK293, triplicate, confirmation (AID 687008;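 active = mean inhibition over three repeats above a set limit taken from the earlier primary screen, cut at about 38% in these data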;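 also: 100% = cells given the luciferase reporter alone without the COUP-TF2 vector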). As to conditions: HEK293 NGFI-A luciferase reporter, luminescence; at 8.5 µM; active compounds read high.
Assay [10] has as its system transactivating tegument protein VP16 (Human herpesvirus 1). In words: compounds suppressing VP16-driven luciferase signal – cell-based, luminescence, single concentration, counter-screen for SRC2 inhibitor project (AID 652007). As to conditions: cell-based VP16 transactivation luciferase reporter, at 8.9 µM, active compounds read high.
For assay [11], the target named is Nuclear receptor coactivator 2 (Homo sapiens) (UniProt Q15596). In words: inhibition of GAL4-SRC2 driven luciferase expression – cell-based, luminescence, HEK293, triplicate, confirmation (AID 652008;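 active = mean inhibition above 46.5%, the solvent-only control mean plus 3 SD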;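 also: 0% = DMSO-treated cells and 100% = Gossypol at 36 µM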). The following applies: HEK293 GAL4-SRC2 luciferase reporter, at 8.9 µM, active compounds read high. For orientation: In a reporter assay the amount or activity of a reporter protein is the signal.
Sequence of Nuclear receptor coactivator 2 (Homo sapiens) (Q15596 whole entry, looked up, the tested form may be a part): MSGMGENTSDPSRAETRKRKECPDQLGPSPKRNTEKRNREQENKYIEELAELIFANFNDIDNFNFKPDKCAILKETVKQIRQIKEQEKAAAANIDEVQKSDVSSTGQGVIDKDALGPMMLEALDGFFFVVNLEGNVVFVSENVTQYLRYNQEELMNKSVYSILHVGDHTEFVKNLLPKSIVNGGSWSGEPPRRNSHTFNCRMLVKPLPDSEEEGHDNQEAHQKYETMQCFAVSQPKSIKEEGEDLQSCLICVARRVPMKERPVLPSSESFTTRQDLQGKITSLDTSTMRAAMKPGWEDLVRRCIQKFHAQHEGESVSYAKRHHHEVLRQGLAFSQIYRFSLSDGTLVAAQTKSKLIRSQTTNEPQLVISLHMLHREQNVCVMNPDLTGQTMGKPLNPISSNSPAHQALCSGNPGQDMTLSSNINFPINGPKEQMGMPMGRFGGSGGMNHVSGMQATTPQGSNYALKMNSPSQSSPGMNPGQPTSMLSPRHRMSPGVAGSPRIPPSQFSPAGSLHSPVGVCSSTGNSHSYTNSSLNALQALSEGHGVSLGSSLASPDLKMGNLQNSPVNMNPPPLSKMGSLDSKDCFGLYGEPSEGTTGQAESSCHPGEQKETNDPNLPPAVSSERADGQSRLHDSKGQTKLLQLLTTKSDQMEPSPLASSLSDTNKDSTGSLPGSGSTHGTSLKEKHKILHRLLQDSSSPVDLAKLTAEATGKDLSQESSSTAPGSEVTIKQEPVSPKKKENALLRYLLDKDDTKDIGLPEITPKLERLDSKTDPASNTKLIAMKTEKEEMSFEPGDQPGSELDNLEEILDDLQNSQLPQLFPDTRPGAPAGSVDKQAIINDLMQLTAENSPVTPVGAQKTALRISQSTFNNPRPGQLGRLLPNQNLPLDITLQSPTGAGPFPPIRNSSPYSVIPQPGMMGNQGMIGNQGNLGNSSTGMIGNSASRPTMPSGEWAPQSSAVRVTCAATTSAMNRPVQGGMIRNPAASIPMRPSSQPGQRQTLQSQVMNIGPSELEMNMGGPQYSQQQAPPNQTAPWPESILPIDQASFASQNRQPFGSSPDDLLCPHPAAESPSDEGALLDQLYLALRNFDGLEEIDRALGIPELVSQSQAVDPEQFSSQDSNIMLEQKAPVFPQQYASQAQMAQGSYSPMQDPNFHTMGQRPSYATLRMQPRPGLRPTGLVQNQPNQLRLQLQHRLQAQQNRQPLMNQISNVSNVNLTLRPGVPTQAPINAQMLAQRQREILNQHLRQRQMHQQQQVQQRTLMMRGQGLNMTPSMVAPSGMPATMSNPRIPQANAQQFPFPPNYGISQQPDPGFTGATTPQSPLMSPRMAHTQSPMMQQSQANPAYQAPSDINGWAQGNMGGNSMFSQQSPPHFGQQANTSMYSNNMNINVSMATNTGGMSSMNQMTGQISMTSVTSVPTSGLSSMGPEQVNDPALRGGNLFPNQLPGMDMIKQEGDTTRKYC

Sequence of Nuclear receptor subfamily 5 group A member 2 (Homo sapiens) (O00482 whole entry, looked up): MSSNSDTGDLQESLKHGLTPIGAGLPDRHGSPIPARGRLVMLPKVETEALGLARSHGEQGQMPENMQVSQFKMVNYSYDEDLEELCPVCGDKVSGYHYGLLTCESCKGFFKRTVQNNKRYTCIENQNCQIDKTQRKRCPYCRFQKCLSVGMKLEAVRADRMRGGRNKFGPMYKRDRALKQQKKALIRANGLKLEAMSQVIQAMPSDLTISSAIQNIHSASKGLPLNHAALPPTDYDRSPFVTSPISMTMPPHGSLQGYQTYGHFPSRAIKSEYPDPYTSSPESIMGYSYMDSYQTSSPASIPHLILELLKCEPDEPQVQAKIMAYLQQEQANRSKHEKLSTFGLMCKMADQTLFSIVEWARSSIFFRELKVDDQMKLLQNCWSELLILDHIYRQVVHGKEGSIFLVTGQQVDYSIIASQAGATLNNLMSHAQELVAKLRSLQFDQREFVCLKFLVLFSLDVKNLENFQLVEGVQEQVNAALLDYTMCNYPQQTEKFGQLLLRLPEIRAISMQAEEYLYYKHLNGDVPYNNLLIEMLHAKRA
Sequence of Steroidogenic factor 1 (Homo sapiens) (Q13285 whole entry, looked up, the tested form may be a part): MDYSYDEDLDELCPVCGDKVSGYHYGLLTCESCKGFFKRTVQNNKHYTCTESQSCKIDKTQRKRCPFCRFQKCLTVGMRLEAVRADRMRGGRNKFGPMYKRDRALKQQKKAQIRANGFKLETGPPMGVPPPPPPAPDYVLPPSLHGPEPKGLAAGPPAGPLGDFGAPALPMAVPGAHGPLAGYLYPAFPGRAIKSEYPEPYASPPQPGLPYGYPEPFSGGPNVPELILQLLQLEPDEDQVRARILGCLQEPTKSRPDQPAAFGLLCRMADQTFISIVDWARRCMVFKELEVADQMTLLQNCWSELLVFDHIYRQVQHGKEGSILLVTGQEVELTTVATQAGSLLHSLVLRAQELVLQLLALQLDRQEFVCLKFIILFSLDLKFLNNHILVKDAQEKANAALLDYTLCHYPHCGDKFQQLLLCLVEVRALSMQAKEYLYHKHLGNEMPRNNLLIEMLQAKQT
Sequence of COUP transcription factor 2 (Homo sapiens) (P24468 whole entry, looked up): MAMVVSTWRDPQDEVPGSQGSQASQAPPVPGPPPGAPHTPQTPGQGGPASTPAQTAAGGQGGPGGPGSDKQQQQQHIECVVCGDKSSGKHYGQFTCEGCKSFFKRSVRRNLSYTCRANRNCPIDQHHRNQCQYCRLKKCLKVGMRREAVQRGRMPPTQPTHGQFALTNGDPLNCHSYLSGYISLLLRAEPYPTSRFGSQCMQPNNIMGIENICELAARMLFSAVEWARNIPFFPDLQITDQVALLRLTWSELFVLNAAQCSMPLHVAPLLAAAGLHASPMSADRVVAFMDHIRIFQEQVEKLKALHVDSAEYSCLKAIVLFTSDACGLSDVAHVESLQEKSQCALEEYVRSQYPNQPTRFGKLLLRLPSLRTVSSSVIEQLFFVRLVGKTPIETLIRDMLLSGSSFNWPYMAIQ

On to `COc1cccc(C(O)c2ncc(-c3ccc4ccccc4c3)[nH]2)c1` (stereo not drawn), for which the inhibition was 7.6% in [1], 10.9% in assay [2] and 13.4% in assay [3].
On to `CCCCC(=O)NC(c1ccc(OC)c(OC)c1)c1ccc2cccnc2c1O` (stereo not drawn), for which the inhibition in assay [1] was 13.9% (active); in [2], 17.6%; in [3] it was 25.8% (active).
With `O=C(Nc1ccc(Br)cn1)C1CCN(S(=O)(=O)c2cccs2)CC1`, the inhibition in assay [4] is 13.5%; in assay [5], 48.4% (active); in assay [6], 50.2% (active); in [7], 45.3% (active); in [8], 13.1% (active); in assay [9], 48.2% (active).
`CCCCCCCCCC[n+]1cccc2c3ccccc3ccc21`: the inhibition is 83.3% (active) in assay [4]; 110% (active) in assay [5]; 96.1% (active) in [6]; 95.9% (active) in [7]; 48.9% (active) in [10]; 58.6% (active) in assay [11].
As for `O=C(CCl)N(c1ccccc1)c1c[nH]c2ccccc12`, the inhibition is 62.4% (active) in assay [4]; 55.8% (active) in assay [5]; 38.5% in assay [6]; 18.8% in assay [7]; 21.6% in assay [10]; 17.9% in [11].
In the case of `COc1ccc(/C=C/C(=O)O)cc1O`, the inhibition in [4] is 1.72%; in assay [7], 2.63%.
In the case of `CCc1cc(-c2nnn(CCC3COCCO3)c2CC)ccc1-c1cn(Cc2ccc3ccccc3c2)nn1` (stereo not drawn), the inhibition in [4] was 0.97%; in assay [5] it was 34.7%; in [6], 42.3%; in assay [7], 39.4% (active); in assay [8], -21.8%; in [9], 42% (active).
Take `N#Cc1cccc(C=C(C(=O)c2ccccc2)c2ccccc2)c1`: the inhibition in assay [4] is 18.6%; in assay [5], 28.9%; in assay [6], 36.9%; in assay [7], 32.6% (active); in assay [10], 23%; in assay [11] it was 62.2% (active).
Consider `CC(N)C(=O)NC(CO)C(O)C(N)C=O` (stereo not drawn), for which the inhibition was 56.3% (active) in [5] and 55.5% (active) in [6].
For `CCN1CCN(C(=O)N[C@@H](C(=O)N[C@@H]2C(=O)N3C(C(=O)O)=C(CSc4nnnn4C)CS[C@H]23)c2ccc(O)cc2)C(=O)C1=O`, the inhibition was 99.8% (active) in assay [1], 101% (active) in [2] and 3.42% in [3].
On to `CN(C)c1ccnc2sc(C(N)=O)c(N)c12`, for which the inhibition in assay [10] is -0.64%.
As to `Cc1cc(=O)oc2cc(OC(C)C(=O)NCCc3ccc(S(N)(=O)=O)cc3)ccc12` (stereo not drawn), the inhibition is -19.6% in assay [10] and -12.7% in [11].
The like results for `COc1ccc(/C=C2\SC(=S)N(CCC(=O)N3CCCCC3CCO)C2=O)cc1` (stereo not drawn) were, in that order, 1.26% and 26.7%.
For `O=C(N/N=C/c1coc2ccc(Cl)cc2c1=O)c1ccncc1`, in that order: -13.1% and 31.4%.
For `Cc1cc(C)c2c3c(sc2n1)C(=O)N(c1ccccc1C)CC(=O)N3`, in that order: 4.42% and 5.22%.
Regarding `CC(C(=O)NC(C)(C)C)N(C(=O)CS(=O)CC(=O)Nc1ccc(F)cc1)c1ccccc1F` (stereo not drawn), the inhibition in assay [10] was 2.18%; in [11], -14.3%.
The like results for `COc1ccc(-c2nnc(SCC(=O)Oc3ccc(C)cc3)o2)cc1` were, in that order, -10% and -4.18%.
As to `O=C(NCCCN1CCOCC1)c1cc(-c2ccc(Br)cc2)on1`, the inhibition in assay [10] is -7.7%; in assay [11] it was 13.1%.
Take `Cc1ccc(O)c(NC(=O)c2cc([N+](=O)[O-])ccc2Cl)c1`: the inhibition in [10] was 8.71%; in assay [11], 44.2%.
For the compound `C(=N\Nc1nc2ccccc2s1)/c1ccccn1`, the inhibition in [10] was 49.5% (active); in [11] it was 52.3% (active).
Consider `O=S(=O)(c1ccc(NC(=S)NCc2ccco2)cc1)N1CCCCC1`, for which the inhibition was -14.6% in [10] and 4.68% in assay [11].
For `Oc1cccc2c(NC(=S)Nc3ccc(SC(F)F)cc3)cccc12`, in that order: -23.5% and 53.1% (active).
For `COc1cc(OC)c(C(=O)C=Cc2ccc(OC)c(OC)c2)c(OC)c1`, the inhibition in assay [10] is -5.35%; in [11], 6.31%.
The like results for `O=C1c2ccccc2S(=O)(=O)N1Cc1nc2ccccc2s1` were, in that order, 6.44% and 31.4%.
In the case of `CC1=CC(C)(C)Nc2ccc(OC(=O)c3ccco3)cc21`, the values for the inhibition in assay [10] and in [11] were -20.4% and 31.6%, respectively.
In the case of `CCOc1ccc(N2CC(C(=O)Nc3ccc4c(c3)OCCO4)CC2=O)cc1` (stereo not drawn), the inhibition was -5.36% in [10] and -6.17% in assay [11].
As for `Cc1ccc(-n2nc3ccc(N)cc3n2)c(C)c1`, the inhibition in assay [10] is -39.4%; in [11], 21.3%.
In the case of `COc1ccc(C(=O)OCC(=O)Nc2ccc3c(c2)OCCO3)c(OC)c1`, the results for the inhibition in assay [10] and in [11] were 6.79% and -39%, respectively.
Consider `CC[n+]1cccc(-c2nc3ccccc3s2)c1`, for which the inhibition in [10] is 9.34%; in assay [11] it was 13%.
For `Cc1ccc2sc(N(CCCN(C)C)C(=O)CN3C(=O)c4ccccc4C3=O)nc2c1C`, in that order: -2.35% and 3.74%.
For the compound `CCC1CN(C(=O)NCc2cccc(OC)c2)c2ccccc2O1` (stereo not drawn), the inhibition in assay [10] was -11.8%; in assay [11] it was -14.7%.
For `CC(=O)c1ccc(OCCCC(=O)Nc2ccc(C)c(S(=O)(=O)N3CCCCC3)c2)cc1`, in that order: -1.11% and -2.06%.
For `Cc1ccc(S(=O)(=O)NNC(=O)c2sc(=S)n(C)c2C)cc1`, in that order: -4.43% and -17.1%.

Usually inhibition stands for the drop in the measured response relative to a control, in per cent.
